Shown are actives, neighbours in structure and some others; about 1.4% of the full set was active somewhere.
Bcl-xL primary: inhibitors of human Bcl-xL; Q07817; GST-Bcl-xL / FITC-Bim BH3 peptide fluorescence polarization; inhibition, % at 10.9 µM; actives 0.7% (n = 320,000); AID 2129;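 active = inhibition above the mean of all tested compounds plus 3 SD, cutoff set per campaign, cut at about 30% in these data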;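 also: inhibitors lower millipolarization by displacing the labeled peptide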
MCL1 BIM primary: MCL1-BIM-BH3 interaction inhibition (human) | AID 2057 | inhibition, % at 10.9 µM | Q07820 | actives 0.68% (n = 320,000) | GST-MCL1 / FITC-Bim-BH3 fluorescence polarization;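 active = inhibition above the mean inhibition of all tested compounds plus 3 SD, set per campaign, cut at about 40% in these data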;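 also: higher means more loss of mP so more displacement of Bim peptide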
MEX-5 binding: C. elegans MEX-5 TCR-2 RNA binding activity; Q9XUB2; MEX-5/FITC-TCR2 RNA binding, fluorescence polarization; active compounds read low; activity score (negative = inhibition of binding), % at 10 µM; actives 0.38% (n = 300,000);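 active = inhibition past about -25% in most replicates, and total fluorescence under double the plate's negative control median, limit read from the data; inconclusive = replicates evenly split on the limit, or fluorescence at least double controls; inactive = too little inhibition in most replicates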
eLon inh: E. coli protease La inhibition | P0A9M0 | purified E. coli Lon protease, fluorescence polarization | inhibition, % at 7.94 µM | actives 0.42% (n = 360,000) | AID 602123; in the data active = inhibition above about 13%, passing the limit was not always enough
Target sequence (P0A9M0 whole entry, looked up): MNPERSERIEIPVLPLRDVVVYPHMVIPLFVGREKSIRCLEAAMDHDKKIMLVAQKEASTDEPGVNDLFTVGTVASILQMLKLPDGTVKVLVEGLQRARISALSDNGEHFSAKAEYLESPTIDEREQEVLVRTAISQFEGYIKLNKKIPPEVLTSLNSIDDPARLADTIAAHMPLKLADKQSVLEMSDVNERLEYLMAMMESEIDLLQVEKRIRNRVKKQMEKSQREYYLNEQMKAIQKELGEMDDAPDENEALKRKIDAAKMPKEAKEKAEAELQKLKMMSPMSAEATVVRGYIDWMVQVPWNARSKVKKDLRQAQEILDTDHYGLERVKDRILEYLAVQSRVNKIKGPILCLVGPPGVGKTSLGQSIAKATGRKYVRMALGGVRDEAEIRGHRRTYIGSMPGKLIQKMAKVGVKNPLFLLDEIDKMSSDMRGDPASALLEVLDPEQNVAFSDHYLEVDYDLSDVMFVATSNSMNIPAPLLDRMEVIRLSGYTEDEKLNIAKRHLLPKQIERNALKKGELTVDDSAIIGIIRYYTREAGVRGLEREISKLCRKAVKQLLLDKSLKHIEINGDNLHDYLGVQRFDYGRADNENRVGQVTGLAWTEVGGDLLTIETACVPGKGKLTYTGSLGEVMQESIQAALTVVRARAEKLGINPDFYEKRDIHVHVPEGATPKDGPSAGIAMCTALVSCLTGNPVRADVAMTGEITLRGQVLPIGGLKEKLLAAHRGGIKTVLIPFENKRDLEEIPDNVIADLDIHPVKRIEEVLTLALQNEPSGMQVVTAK
GLD-1 TGE inh: GLD-1-TGE RNA interaction inhibition (C. elegans) | Q17339 | purified GLD-1 + fluorescein TGE RNA, fluorescence polarization | inhibition, % at 5.96 µM | actives 0.44% (n = 320,000) | AID 2280;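 active = percent inhibition above a per-plate cutoff, the plate mean of test compounds plus 3 SD, cut at about 30% in these data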
Of the large screens only hits and unclear results are named; the others gave an inactive call.

O=C(COc1cccnc1[N+](=O)[O-])Nc1c(Cl)cccc1Cl	none (no result: Bcl-xL primary, MCL1 BIM primary, MEX-5 binding)
C#CCONC(=O)c1cc(OCC(F)(F)F)ccc1OCC(F)(F)F	none
O=C(CCCCCn1c(=O)[nH]c2ccccc2c1=O)NCCCN1CCN(c2ccccc2F)CC1	none
c1ccc(-c2nn3c(Cn4nnc5ccccc54)nnc3s2)nc1	Bcl-xL primary 37.6, MCL1 BIM primary 48.0
CC(=O)N1c2ccccc2Oc2cc3ccccc3cc21	none (no result: MEX-5 binding)
O=Cc1ccc2ccc3cccnc3c2n1	MEX-5 binding -34
CC(=O)Nc1sc(C)c(C)c1C(=O)OCC(=O)Nc1ccccc1C(F)(F)F	none (no result: Bcl-xL primary, MCL1 BIM primary, MEX-5 binding, GLD-1 TGE inh)
CC1=C(C#N)c2nc(N)c(C#N)c(C)c2/C1=C\c1ccc(C)cc1	none (no result: eLon inh)
O=C(NCC(F)(F)F)c1csc([C@@H]2O[C@H](CO)[C@H](O)[C@H](O)[C@H]2O)n1	none (no result: Bcl-xL primary, MCL1 BIM primary, MEX-5 binding, GLD-1 TGE inh)
CC1CCCN(C(c2ccccc2)c2sc3ncnn3c2O)C1 (configuration not stated)	none
CCN(CC)c1ccc2cc(C#N)c(=O)oc2c1	MEX-5 binding -56.9
O=C1c2c(O)cccc2Cc2cccc(O)c21	Bcl-xL primary 31 (no result: MEX-5 binding)
CCCn1nc(C(=O)Nc2ccc(S(=O)(=O)Nc3nccs3)cc2)c2ccccc2c1=O	MEX-5 binding -41
O=C(CSc1ncn[nH]1)Nc1ccc(S(=O)(=O)Nc2ncccn2)cc1	none
COc1ccc2c3c(cccc13)OCC2=O	Bcl-xL primary 31
Cc1cccc(C)c1OCc1cc(C(=O)N2CCC(C3CCCCC3)C2)no1 (configuration not stated)	none
CCN1/C(=C2\SC(=S)N(Cc3ccccc3)C2=O)Sc2ccccc21	MEX-5 binding -25.9
CCCN1C(=O)/C(=C/c2ccc(C)o2)SC1=Nc1ccc(OC)cc1	MEX-5 binding -72
CN(C)c1ccc(/C=C(\C#N)C(=O)NCc2ccco2)cc1	MEX-5 binding -42 (no result: eLon inh)
CCN1/C(=C\C(=S)Nc2ccccc2)Sc2ccccc21	none
COc1ccc(CNC(=O)Cn2c(=O)n(CC(=O)N3CCCCC3)c(=O)c3sccc32)cc1	none
CCCSc1nnc2nc3c(nn12)c1ccccc1n3C	MEX-5 binding -35.1
O=Cc1c(N2CCN(c3ccccc3)CC2)nc2ccccn2c1=O	none
COc1ccc(OCc2nnc(SCC(=O)NCc3ccco3)o2)cc1	none
Cc1ccc(C2NC(=O)c3c(sc4c3CCN(C)C4)N2)o1 (configuration not stated)	Bcl-xL primary 40.2
COc1cc(C(CCN2CCCC2)c2c(OC)cc(OC)c3c(-c4ccccc4)cc(=O)oc23)cc(OC)c1OC (configuration not stated)	MEX-5 binding -48
CCn1cc(CN2CCC(C(=O)Nc3cccc(-c4cccc(OC)c4)c3)CC2)c(C)n1	none
CS(=O)(=O)Oc1ccc2c(c1)O/C(=C\C=C\c1ccccc1)C2=O	MEX-5 binding -41.8
CCOC(=O)N1CCN(Cc2ccccc2Cl)CC1	GLD-1 TGE inh 87 (no result: MEX-5 binding)
CCCCN1C=CC(=C2C(=O)c3ccccc3C2=O)C=C1	MEX-5 binding -38
COc1cccc(-n2ccnc2SCC(=O)Nc2nccs2)c1	GLD-1 TGE inh 104
O=C(NCCCn1ccnc1)c1nc(Cn2cc([N+](=O)[O-])cn2)no1	none
COc1cccc(CNC(=O)Cn2ccc([N+](=O)[O-])n2)c1	none
CNC(=O)/C(C#N)=C/c1ccc(-c2ccc(Cl)cc2)o1	MEX-5 binding -34.0
CN(C)c1cccc2c1c(NS(=O)(=O)c1cn(C)cn1)nn2C	MEX-5 binding -30
CN(C(=O)c1cc([N+](=O)[O-])ccc1NCc1cccnc1)c1ccccc1	none
O=C(NC(=S)N1CCCC(O)C1)c1ccco1 (configuration not stated)	none (no result: Bcl-xL primary, MCL1 BIM primary, MEX-5 binding)
Cn1cccc1CNC(=S)Nc1ccccc1Cl	none
Cc1ccc(-n2c(N)c(C(=O)Nc3c(C)n(C)n(-c4ccccc4)c3=O)c3nc4ccccc4nc32)cc1C	Bcl-xL primary 57.1, MCL1 BIM primary 61.2 (no result: eLon inh)
Cn1c(N)c(C(=O)COC(=O)c2cc(-c3ccco3)nc3ccccc23)c(=O)n(Cc2ccccc2)c1=O	MCL1 BIM primary 43 (no result: eLon inh)
Cc1cc(C)c([C@@H]2C[C@H]3CN(C4CCCC4)C(=O)[C@]34CCCN24)c(-n2cccn2)c1	Bcl-xL primary 33.8
COc1ccc(/C=C2\C(=O)NC(=S)N2C(=O)c2ccc(C)cc2)cc1	MEX-5 binding -26.1
CC(C)Cc1nnc(NC(=O)CCC(=O)N2CC(C)CC(C)C2)s1 (configuration not stated)	MEX-5 binding -27
C=CCOc1ccc(C2C(C(=O)c3ccco3)=C(O)C(=O)N2CCCN(CC)CC)cc1 (configuration not stated)	none
Cc1nnc(NC(=O)CSc2nnc(Cc3cccn3C)n2-c2ccccc2)s1	none
Cc1ccccc1CS(=O)(=O)Cc1ccc(C(=O)NCc2ccccn2)o1	Bcl-xL primary 31
COc1ccc(NC(=O)c2noc3c2CCC3)cc1	none
Nc1ccc(N(CCO)CCO)cc1	Bcl-xL primary 41.9, MCL1 BIM primary 43.0, MEX-5 binding -27.8
Cn1cccc1CC(=O)N/N=C\c1c2ccccc2cc2ccccc12	Bcl-xL primary 33, MCL1 BIM primary 51
CC(C)CCn1c(N2CCCC2)nc2c1c(=O)n(C)c(=O)n2C	none
Cc1cc(/C=C2\SC(=S)N(Cc3ccco3)C2=O)c(C)n1-c1ccccc1	GLD-1 TGE inh 32
OCCCc1nc2n(n1)C(c1ccccc1Cl)C=C(c1cccs1)N2 (configuration not stated)	Bcl-xL primary 37.4, MCL1 BIM primary 41.8
COc1cc(/C=C/C(=O)N2CCN(C(=O)/C=C/c3cc(OC)c(OC)c(OC)c3)CC2)cc(OC)c1OC	GLD-1 TGE inh 109.1
CCOCCCNC1=C(Cl)C(=O)c2ccccc2C1=O	Bcl-xL primary 34.0
Cc1cccn2c(=O)c3cc(C(=O)NC(C)C)c(=N)n(Cc4ccncc4)c3nc12	none
Cc1ccc(S(=O)(=O)C(C#N)c2nc3ccccc3nc2OC(C)C)cc1 (configuration not stated)	none
Cc1ccccc1N=C1NC(=O)/C(=C/c2cccn2C)S1	none
Cc1cccc(N=C2NC(=O)/C(=C3/C(=O)N(C)c4ccccc43)S2)c1C	Bcl-xL primary 50
CN(C(=O)c1cccc(NC(=O)Cc2ccc(NC(=O)C3CCN(C(=O)C4CCCCC4)CC3)cc2)c1)C1CCCC1	none (no result: Bcl-xL primary, MCL1 BIM primary, MEX-5 binding, GLD-1 TGE inh)
COc1ccccc1-c1cnc(C(O)c2c(C)cc(C)cc2C)[nH]1 (configuration not stated)	none (no result: Bcl-xL primary, MCL1 BIM primary, MEX-5 binding, GLD-1 TGE inh)

Bioassay records from PubChem.
